Reference: PMC6212790, “How bacterial xenogeneic silencer rok distinguishes foreign from self DNA in its resident genome”
In all, about 33,000 sequences were measured (“e-score”: median about -0.037, highest 2% from about 0.34 on). This is one part of a sample in which the highest values are shown more often than they occur.

Biological target: T1, GST-Rok (full length) (Bacillus subtilis subsp. subtilis str. …, UniProt O34857 1-191)
T1 sequence: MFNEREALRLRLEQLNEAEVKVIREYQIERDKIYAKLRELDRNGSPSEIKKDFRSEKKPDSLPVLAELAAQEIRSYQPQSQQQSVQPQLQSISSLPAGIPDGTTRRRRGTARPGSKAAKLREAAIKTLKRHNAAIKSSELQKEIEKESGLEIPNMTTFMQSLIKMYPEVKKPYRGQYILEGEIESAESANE
Test: protein binding microarray; Rok is a gene silencer of Bacillus subtilis; high values mean tight binding
Conditions: protein: recombinant; tags: GST (pTH5325, pDEST15-Magic modified); dsDNA, one strand shown
In short: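 Every oligonucleotide joins a 25-mer constant primer to a 35-mer variable part drawn from a de Bruijn sequence of order 10, so each non-palindromic 8-mer appears at least 32 times and each palindromic 8-mer 16 times. The preference for every 8-mer is reported as a unitless, rank-based enrichment score (E-score). This score spans 0.5 for the most favored 8-mer to −0.5 for the most disfavored.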

Sequence | binding signal
ATGCGGCA | 0.0193 E-score
ATTTACAA | 0.368 E-score
CAACTGTG | -0.0366 E-score
TAGTACGA | 0.359 E-score
TACCTAAA | 0.37 E-score
AATAACTA | 0.341 E-score
ATACGTAA | 0.323 E-score
GACCCAGA | -0.174 E-score
ACATAGAG | 0.00988 E-score
TAGCTACA | 0.37 E-score
ATAATTCA | 0.21 E-score
ACGGTAAA | 0.349 E-score
ATACGGTA | 0.348 E-score
CAAAAAGA | -0.0731 E-score
TCTAACAA | 0.0589 E-score
AACTAAGA | 0.138 E-score
ACAAACTG | 0.127 E-score
AATAGGAG | 0.0707 E-score
GGAATTAA | 0.111 E-score
AATCTCCG | 0.0469 E-score
GAATTGTA | 0.254 E-score
CTTAAGTA | 0.281 E-score

Sequence | binding signal
GAACTATC | 0.292 E-score
CTATCTAC | 0.433 E-score
AGTTTGTC | 0.0187 E-score
GTAATACA | 0.247 E-score
GTAATGTA | 0.364 E-score
CACTGACA | -0.161 E-score
CTCTACAC | 0.0962 E-score
AAATAATA | 0.312 E-score
CGTAGTTA | 0.127 E-score
CCTATGAA | -0.0665 E-score
CGTAAATC | 0.0869 E-score
ATTTTACA | 0.311 E-score
TAAATCGA | 0.0795 E-score
CTGGCAGA | -0.0653 E-score
AATTTTCG | 0.139 E-score
GTGACGGA | -0.136 E-score
ATATACAG | 0.282 E-score
TGCTACCA | 0.152 E-score
TCGGTAAA | 0.136 E-score
AGGCAACG | -0.102 E-score
ATCGTCCA | -0.0609 E-score
GAACCGAC | -0.0645 E-score

Sequence | binding signal
AAAATAGT | 0.407 E-score
CATAGGCA | 0.0952 E-score
AATGTTGT | 0.154 E-score
CGCATTCC | -0.192 E-score
CATACTTC | 0.191 E-score
ACATAGAT | 0.346 E-score
CTTTAAAG | 0.0411 E-score
ATTTATAA | 0.333 E-score
TAATAGCA | 0.257 E-score
CTTGTCTC | 0.0221 E-score
CAGCTAGA | 0.0847 E-score
GTAATATA | 0.391 E-score
CGTTGAAG | 0.0718 E-score
AAAACTAA | 0.254 E-score
GATAGCAA | 0.189 E-score
ACTAAAAT | 0.406 E-score
AGTTATAC | 0.329 E-score
ATGAAATC | 0.029 E-score
ATTATTTA | 0.406 E-score
AACGACCG | -0.0771 E-score
CGAGTAAC | 0.156 E-score
CTCACAGA | -0.131 E-score

Sequence | binding signal
ATTTACAC | 0.23 E-score
ACGGTAGT | 0.373 E-score
AATTCTAT | 0.31 E-score
AACTCAGG | 0.0467 E-score
GTTAGATA | 0.241 E-score
AGTATTAT | 0.358 E-score
ACCTAGAA | 0.109 E-score
AGTAGGTC | 0.069 E-score
ACAGTGTA | 0.268 E-score
CATATATA | 0.38 E-score
AAATGTAA | 0.389 E-score
ATCGTTTA | -0.0103 E-score
AATAGTAA | 0.325 E-score
AAAATTAC | 0.248 E-score
AAGGATCA | -0.129 E-score
GATTCTAA | 0.134 E-score
GGAGGAAA | -0.0576 E-score
AATACATT | 0.252 E-score
TGATGTAA | 0.134 E-score
ACTCGCAC | -0.112 E-score
CGGTAGAG | 0.0632 E-score
GTTCTCAA | 0.0738 E-score

Sequence | binding signal
AGCTACCT | 0.164 E-score
ACATATGT | 0.401 E-score
GAACCCAA | -0.176 E-score
CGAACCCG | -0.099 E-score
GTGACGTA | 0.0931 E-score
AAATCTAA | 0.157 E-score
CGTGCGAG | -0.181 E-score
CTATAAAA | 0.23 E-score
GAATCTAA | 0.201 E-score
CTCCCAAC | -0.0944 E-score
GTCCCGGA | -0.141 E-score
CAATCTAG | 0.285 E-score
ATAGTTGG | 0.0271 E-score
AGTTGTGC | 0.157 E-score
ACCGGTAG | 0.374 E-score
AATATTGT | 0.34 E-score
ACTTCGTC | -0.0747 E-score
GTATACGA | 0.179 E-score
ACTATCAA | 0.337 E-score
ATGGTATC | 0.165 E-score
ACGGCTTA | -0.0338 E-score
ACCTTGCG | -0.00332 E-score
